Laboratory results reported in PubChem BioAssay.
For part of these data: Potency and affinity values are given separately. Records with an inconclusive call do not appear. The list shows a part of the results. Activity calls are given as the source filed them. Unless noted, how the calls were made is not given here.

Legend:
[1] = inhibitors of PAX8-driven TPO luciferase reporter, dose response, RMG-I cells, cherry-pick (AID 687027;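 active means every replicate test run called active, with the signal dropping as expected and potency within twice the top valid dose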)
[2] = inhibitors of CMV-promoter luciferase reporter, dose response, counter-screen for Pax8 inhibitor project, cell-based, HEK293, luminescence, dry powder (AID 743020;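 active means signal-lowering compounds whose fitted half-maximal concentration is at or below twice the top tested dose in every run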;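 further: HEK293 cells stably expressing the CMV luciferase reporter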)
[3] = non-specific cell cytotoxicity, dose response, cytotoxicity control for PAX8 inhibitor project, plate reader, dry powder samples (AID 743021)
[4] = cytotoxicity in PAX8-dependent RMG-1 cells, dose response, cell-based, cherry-pick (AID 687029;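 active means signal drop whose fitted half-maximal concentration is at most twice the top valid dose, in every test run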;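 further: cells exposed to compound for 96 hours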)
[5] = cytotoxicity in IOSE-T80 ovarian epithelial cells, dose response, selectivity assay for PAX8 inhibitor project, cell-based, cherry-pick (AID 687032;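 active means fitted half-maximal concentration for viability loss no higher than twice the top valid dose, in every repeat run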;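 further: cells exposed to compound for 96 h before reading; 0% = neutral control wells and -100% = 2 µM mitoxantrone kill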)
[6] = IGROV1 ovarian cancer cell cytotoxicity, dose response, PAX8 inhibitor project, plate reader, dry powder samples (AID 743043);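 further: more negative means fewer viable cells or more cytotoxicity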
[7] = NIH:OVCAR-3 ovarian cancer cell cytotoxicity, dose response, PAX8 inhibitor project, plate reader, dry powder samples (AID 743044); conditions: max activity: at 35 µM, stronger effect = lower value unless noted
[8] = IOSE-T80 ovarian epithelial cell cytotoxicity, dose response, cytotoxicity control for PAX8 inhibitor project, plate reader, dry powder samples (AID 743045);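 further: 0% = neutral control median and -100% = positive control median; more negative values mean more cell killing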
[9] = A2780 ovarian cancer cell cytotoxicity, dose response, cytotoxicity control, plate reader, dry powder samples (AID 743046);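 further: 0% = neutral control wells and -100% = cytotoxic reference compound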
[10] = cytotoxicity in OVCAR8 ovarian cancer cells, dose response, PAX8 project, cell-based, plate reader, dry powder samples (AID 743197)
[11] = DNA binders by acridine orange displacement, dose response, counter-screen for EWS/Fli inhibitor project, biochemical, fluorescence polarization, cherry-pick (AID 720586;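 active means fitted curve reaches a 35% signal fall AC35 below twice the sample's top valid tested dose, actives reach about 48 µM in these data; inactive means the rest, including activity in the rising direction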;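 further: 0% = neutral control median and -100% = 10 µM mitoxantrone control median; lower polarization ratio signals compound binding to DNA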)

CC1CN(CC(O)COC(c2ccccc2)c2ccccc2)CC(C)O1 (configuration not stated)
inactive: outcome [1] | outcome [2] | outcome [3]

CCSc1cc(N2CCOCC2)nc(-c2ccc(Cl)cc2)n1
inactive: outcome [1] | outcome [2] | outcome [3]

COC(=O)C1=C(C)N(Cc2cccc(C(F)(F)F)c2)C(=NCc2ccc(OC)cc2)NC1c1cccc(F)c1 (configuration not stated)
inactive: outcome [4]

Cc1cc(Nc2ccc3c(c2)OCCO3)c2ccccc2n1
inactive: outcome [1] | outcome [3]

COc1ccc(-c2cc(CNc3nc(NC(C)C)nc4cc(-c5ccccc5)sc34)on2)cc1
inactive: outcome [4]

COc1ccc(C(=O)NC(=S)NNC(=O)c2c(-c3ccccc3)noc2C)cc1
inactive: outcome [1] | outcome [3]

CCCNC(=O)COc1nc2ccccc2nc1N1CCOCC1
inactive: outcome [1] | outcome [2] | outcome [3]

CCCCn1c(O)c(N=NC(=O)Cn2c(C(F)(F)F)nc3ccccc32)c2ccccc21
inactive: outcome [1] | outcome [2] | outcome [3]

C[C@@H]1CN([C@@H](C)CO)C(=O)Cc2cc(NS(=O)(=O)c3ccc(Cl)cc3)ccc2O[C@H]1CN(C)Cc1ccc(C(F)(F)F)cc1
inactive: outcome [1] | outcome [5] | outcome [2] | outcome [3] | outcome [6] | max activity [7] 14.3% [at 0.26 µM, stronger effect = lower value] | outcome [8] | outcome [9] | outcome [10]

Cc1ccc(S(=O)(=O)Nc2ccc3c(c2)C(=O)N([C@@H](C)CO)C[C@@H](C)[C@@H](CN(C)C)OCCCC[C@H](C)O3)cc1
inactive: outcome [1] | outcome [5] | outcome [2] | outcome [3] | outcome [6] | max activity [7] 20.9% [at 0.26 µM, stronger effect = lower value] | outcome [8] | outcome [9] | outcome [10]

NC1=CC(=O)C(=O)c2cccnc21
inactive: AC35 [11] | outcome [3]

O=C(C[C@@H]1C/C=C/CC[C@H](Cc2ccc(F)cc2)C(=O)OC[C@@H](Cc2ccccc2)NC1=O)N[C@H](CO)Cc1ccccc1
inactive: outcome [2]

CS(=O)(=O)c1ccc(C(=O)OCC(=O)N2CCN(CCC3CCCCC3)CC2)cc1[N+](=O)[O-]
inactive: outcome [4] | outcome [5] | outcome [2]

COc1ccc(S(=O)(=O)/N=C2\C=C(Nc3ccc(O)cc3)C(=O)c3ccccc32)cc1
inactive: outcome [4] | outcome [5] | outcome [2]

C=C1CC(Cn2cc(Br)c(=O)[nH]c2=O)(c2ccc(-c3ccccc3)cc2)OC1=O (configuration not stated)
inactive: outcome [4] | outcome [5] | outcome [2]

O=C(CC1SC(=Nc2cccc3ccccc23)N(Cc2ccccn2)C1=O)Nc1ccccc1Br (configuration not stated)
inactive: outcome [4] | outcome [5] | outcome [2]

COc1ccc(C(C(=O)NC2CCCCC2)N(C(=O)CCl)c2cccc(Cl)c2)cc1 (configuration not stated)
inactive: outcome [4] | outcome [5] | outcome [2]

COc1cccc(N(C(=O)c2ccco2)c2nc(-c3sc(NC(=O)c4ccco4)nc3C)cs2)c1
inactive: outcome [4] | outcome [5] | outcome [2]
